Assay results from PubChem BioAssay AID540317 (National Center for Advancing Translational Sciences (NCATS), 2011).
Hit rate of the full screen: of about 390,000 compounds, about 2,200 (0.56%) were called active. Roughly 3% stayed inconclusive and do not appear here. This excerpt belongs to a sample that is enriched for actives. A number with no mark means an inactive call. Calls follow the shape of the dose curve; as a rule, active = well fitted inhibition curve with a large enough effect; inconclusive = small, poorly fitted or top-dose-only effect; inactive = no such curve, though single readings can be large or run the other way.

What follows are compounds tested against Chromobox protein homolog 1 (Homo sapiens) (UniProt P83916) (assay: HTS for Inhibitors of HP1-beta Chromodomain Interactions with Methylated Histone Tails). Conditions: AlphaScreen HP1-beta / biotin-H3K9me3 peptide binding; series mostly up to 114 µM; activity change, negative = inhibition: at the top concentration.
Source text: As our understanding of epigenetics expands, it is becoming clear that players in this field are potential targets for drug development. This area of epigenetic therapy has established applications for the treatment of cancer and neurological diseases. We have been involved in this field for a number of years and have performed high-throughput screens to identify the first small molecule inhibitors of protein methyltransferases. These methyltransferases target multiple substrates, and thus regulate many arms of an epigenetic pathway. The methylation of different substrates often generates docking sites for effector proteins that harbor binding domains (chromo, tudor, PHD, MBT and ANK repeats). It has been proposed that the binding sites generated for different proteins by these post-translational modifcations mediate downstream effects on chromatin. Consistent with this theory, di- and tri-methylation of histone H3K9 facilitates the binding of heterochromatin protein HP1. The HP1 protein harbors a chromodomain that is responsible for the methyl-dependent interaction between HP1 and lysine 9 of histone H3. HP1 was first described in flies as a heterochromatin associated protein that can regulate gene silencing. It harbors a chromodomain that binds H3K9me3. In addition, it harbors a chromoshadow domain that interacts with a large number of proteins that are involved in heterochromatin formation and gene repression. There are three highly related HP1 isoforms. All three variants are associated with pericentric heterochromatin and it is not clear whether they have specific or redundant functions. MPP8 is also involved in the repression of gene in euchromatic regions (unpublished data) and like HP1 its chromodomain binds H3K9me3. MPP8 harbors an ankyrin repeat region that is likely involved in binding and recruiting interacting proteins with transcriptional repressive function, much like the chromoshadow domain of HP1 does. We hypothesize that by inhibiting specific protein-protein interactions we will be able to develop compounds that block a single arm of an epigenetic pathway. The specificity attained by blocking a single protein-protein interaction will be far greater than that attained by blocking the enzyme that regulates one of many interactions. Low-affinity protein-protein interactions (Kd in the single- to double-digit micromolar range) such as those discussed here have been very difficult to assay by traditional techniques such as fluorescence polarization or fluorescence resonance energy transfer. We have developed a sensitive chemiluminescence-based assay (Quinn, et al. 2009), which serves as the starting point for this project. The following is a validation assay to identify lead compounds that can block methyl-dependent protein-protein interactions (specifically HP1-beta), which can be used as probes to analyze these methyl-driven interactions and perhaps even developed into targeted epigenetic therapies. NIH Chemical Genomics Center [NCGC] NIH Molecular Libraries Probe Centers Network [MLPCN] MLPCN Grant: DA031087 Assay Submitter (PI): Mark Bedford, University of Texas, Medical Anderson Cancer Center, TX
To each well, 2 uL of HP1-beta protein (final 50 nM) and 1 uL biotinylated histone peptide trimethylated at Lys9 [b-H3(1-18)K9me3] (final 50 nM) was added in 1x PBS buffer, pH 7.4, containing 0.01% Tween-20 using a nanoliter dispenser. Formation of a protein-peptide complex proceeded at room temperature for 30 min. A Kalypsys pin-tool was employed to transfer 23 nL of library compound solution in DMSO to each well. Aurintricarboxylic acid (ATA) was used as an intraplate control with a 12-point titration in duplicate. Following a 30 min incubation of the protein-peptide complex with compounds at room temperature, a mixture of 40 ug/mL each streptavidin-coated donor and nickel chelate acceptor AlphaScreen beads (final 10 ug/mL) was added in a 1 uL dispense for a final volume of 4 uL. […]
Also: nearly all actives have a fitted effect of over 70% in size.
Potency is read from the fitted curve at half-maximal effect.

Chain of Chromobox protein homolog 1 (Homo sapiens) (P83916 whole entry, looked up): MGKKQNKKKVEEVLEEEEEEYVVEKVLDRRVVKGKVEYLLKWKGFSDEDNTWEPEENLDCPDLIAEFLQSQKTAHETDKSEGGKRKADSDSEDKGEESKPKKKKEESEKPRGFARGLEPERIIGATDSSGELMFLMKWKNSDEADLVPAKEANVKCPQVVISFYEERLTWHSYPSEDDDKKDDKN

Row | SMILES | activity change, negative = inhibition | Potency
1 | CCN(CC)c1ccc(C2C(C(N)=O)=C(C)Nc3nc(SCc4ccccc4)nn32)cc1 (stereo not given) | 33.2% | –
2 | Cc1ccc2c(c1)C1CN(C)CCC1N2C(=O)c1ccccc1NS(=O)(=O)c1ccc(F)cc1C (stereo not given) | 39.3% | –
3 | O=C(O)C1CSC(c2cccnc2)N1 (stereo not given) | – | 17.8 µM (active)
4 | COc1ccc(CNC(=O)c2cc3c(-c4ccccc4F)nn(C)c3s2)c(OC)c1 | 51.6% | –
5 | CCOCCCNC(=O)c1c(NC(=O)c2nc(SC)ncc2Cl)sc2c1CCCC2 | 44.8% | –
6 | O=C(CSc1ccccc1)Nc1ccc(C(=O)Nc2cccc(O)c2)cc1 | 61.2% | –
7 | O=C(Cc1ccc(Cl)cc1)NCCN1CCN(C(=O)Cc2ccc(Cl)cc2)CC1 | 42.7% | –
8 | Nc1nc(NC(=O)/C=C/c2ccc(F)cc2)nn1-c1ccccc1 | 40.4% | –
9 | Cc1cc2n(n1)C(c1cc(C(C)(C)C)c(O)cc1O)Nc1ccccc1-2 (stereo not given) | 42.3% | –
10 | O=C(OCC(=O)c1cccs1)C1=COCCO1 | 30.1% | –
11 | Brc1cc(Br)c(Oc2cc(Br)c(Br)cc2Br)cc1Br | 76.4% | –
12 | C=CCOC(=O)c1ccccc1C(=O)OCC=C | 39.4% | –
13 | CCc1ccccc1NC(=O)c1sc2nc3c(cc2c1N)CN(Cc1ccccc1)CC3 | 39.4% | –
14 | COc1cccc(N2C(=O)NC(=O)/C(=C\c3ccc([N+](=O)[O-])s3)C2=O)c1 | – | 31.6 µM (active)
15 | O=C(COc1ccccc1Cl)Nc1ccc2nc(SCC(=O)N3CCCC3)sc2c1 | 35.7% | –
16 | O=c1[nH]c(=S)[nH]c(O)c1/C=C1\C=Nc2ccccc21 | 42.9% | –
17 | CCOC(=O)CNC(=O)N1c2ccccc2Sc2ccccc21 | 52.7% | –
18 | O=C(Cc1ccccc1)N1CCN(C2CCCCCC2)CC1 | – | 79.4 µM (active)

Row | SMILES | activity change, negative = inhibition | Potency
19 | CCn1cc2nc(SCc3ccccc3Cl)n(CCc3ccccc3)c(=O)c2n1 | 38.9% | –
20 | O=C(Cc1ccccc1[N+](=O)[O-])N1CCN(Cc2ccc3c(c2)OCO3)CC1 | 23.3% | –
21 | Cc1ccsc1/C=N/NC(=O)Cc1cc(=O)[nH][nH]1 | 66.6% | –
22 | CCOc1ccc(S(=O)(=O)NCc2ccc3c(c2)OCO3)cc1C | 64.4% | –
23 | C[C@H]1CN([C@@H](C)CO)C(=O)Cc2cc(NC(=O)Cc3ccccc3)ccc2O[C@H]1CN(C)S(=O)(=O)c1cccs1 | 47.4% | –
24 | COc1cc(Cl)ccc1Nc1ncc(C(=O)N2CCN(c3ccccc3OC)CC2)c2ccccc12 | 64.1% | –
25 | c1ccc(CC2CCCCN2)cc1 (stereo not given) | 14.8% | –
26 | O=C(c1ccccc1[N+](=O)[O-])N1CCC2(CC1)OCCO2 | 32% | –
27 | CC(=O)c1ccc(OC(=O)N2CCOCC2)cc1 | 60% | –
28 | CCc1ccc(C2C(C#N)=C(N)Oc3n[nH]c(CC(=O)OC)c32)cc1 (stereo not given) | 42.7% | –
29 | COc1ccccc1CN1CCN(C(=O)Cc2ccccc2)CC1 | – | 14.1 µM (active)
30 | Cc1cc(C)c2c(c1)NP(=S)(c1ccccc1)N2 (stereo not given) | – | 50.1 µM (active)
31 | c1ccc(CCNC2CCCCCC2)cc1 | -14.7% | –
32 | O=c1c2ccccc2ccc2ccc(P(=O)(O)O)cc12 | 46.3% | –
33 | O=C(O)c1cc[c]([Sb](=[O])([OH])[OH])cc1[N+](=O)[O-] | – | 0.794 µM (active)
34 | CN(C(=O)CSc1nc2ccc(NC(=O)COc3ccccc3)cc2s1)c1ccccc1 | 43% | –
35 | COc1ccc(N2C(=O)/C(=C/c3ccco3)C(=O)NC2=S)cc1 | – | 14.1 µM (active)
